These results are taken from publication PMC4552634, “A New Set of Chemical Starting Points with Plasmodium falciparum Transmission-Blocking Potential for Antimalarial Drug Discovery” (PLoS ONE, 2015).

Hit rate of the full screen: of about 13,000 compounds, about 3,200 (25%) showed an effect of 50% or more. The list shows a part of the results.

The experiment relates to P. falciparum stage V gametocytes. More on the design: BacTiter-Glo ATP luminescence viability of purified stage V gametocytes in 384-well plates, per cent inhibition versus DMSO. Conditions: 48 h, 5 µM; inhibitor.
The % Inhibition is the change of the read-out against control, counted positive when it falls. In the case of `COc1cccc(CNC(=O)[C@@H]2CN(C(=O)c3ccccc3)CCN2)c1` [TCMDC-141267], the “% Inhibition” value came out at -8.525%. With `c1ccc2c(C3CCN(CCCCOc4ccc5c(c4)CCN(C4CCC4)CC5)CC3)c[nH]c2c1` [TCMDC-136242], the “% Inhibition” value turned out to be 103%. The value for `COc1ccc2nccc(NC(=O)C3CCC(NCc4ccc5c(c4)NC(=O)CS5)CC3)c2c1` (centres unmarked) [TCMDC-141228] was 28.37%; that for `N#Cc1ccc(-c2cnc3ccc(NCc4ccc(S(N)(=O)=O)cc4)nn23)cc1` [TCMDC-124515] was 21.95%; that for `O=C(Cn1c(SCc2cccc(F)c2F)cc(=O)c2ccccc21)N(CCCn1ccnc1)Cc1ccc(-c2ccc(C(F)(F)F)cc2)cc1` [TCMDC-141467] was 68.26%.

In the case of `Cc1cc(C)c(C(=O)Nc2ccc3nc(C)cc(N)c3c2)c(C)c1` [TCMDC-139379], the “% Inhibition” value is -0.864%. For `Cn1cnc2c(Nc3ccncc3)nc(-c3ccc(OC(F)(F)F)cc3)nc21` [TCMDC-141276], the “% Inhibition” value is given as -18.84%. With `Cc1cc(-c2ccc(CNCc3ccc(F)cc3)cc2)ccc1S(=O)(=O)NCCN1CCCC1` [TCMDC-132291], the “% Inhibition” value was 38.43%. Turning to `FC(F)(F)COc1ccc(CCNCCCCNCCc2ccc(OCC(F)(F)F)c3ccccc23)c2ccccc12` [TCMDC-137282], the “% Inhibition” value is 101.8%.

Regarding `O=C1C(c2ccccc2)=C(Nc2cccc(OC(F)(F)C(F)F)c2)c2ccccc21` [TCMDC-125498], the “% Inhibition” value is listed as 65.78%. Turning to `Cc1cccc2nc(-c3ccc(-c4ccc(CNCc5cnn(-c6ccccc6)n5)cc4)s3)[nH]c12.O=C(O)C(F)(F)F` [TCMDC-132967], the “% Inhibition” value is on record as 11.48%. The value for `CC1CN(Cc2ccc(-c3ccc(-c4nc5cc(F)ccc5[nH]4)cc3)cc2)CC(C)O1.O=C(O)C(F)(F)F` (centres unmarked) [TCMDC-133831] was -15.75%; that for `CC(C)(C)C1CC(=O)CC2C(=O)N(c3ccc(Br)cc3)C(=O)C21` (centres unmarked) [TCMDC-139130] was -4.164%.

Turning to `O=C(NCc1cccc(CN2CCOCC2)c1)c1cc(Br)cc(N2CCN(c3ccncc3)CC2)c1` [TCMDC-135152], the “% Inhibition” value was found to be 69.44%. For the molecule `COc1ccc(CC2(c3ccc(F)cc3)N=C(N)N(CCCc3ccc4c(c3)OCO4)C2=O)cc1` (stereo not drawn) [TCMDC-136540], the “% Inhibition” value came out at -15.69%.

Regarding `CCCC(C)Nc1nc(C)cc(N[C@@H](Cc2ccccc2)C(=O)NCCc2ccccc2)n1` (stereo partly drawn) [TCMDC-134766], the “% Inhibition” value is reported as 6.892%. Take `N#CC(NC(=O)C=Cc1ccccc1)c1ccccc1` (centres unmarked) [TCMDC-131635]: the “% Inhibition” value is on record as -0.4742%. As for `C=CCOC(=O)N1CCC(CNCc2ccc(-c3ccc(-c4nc5ccccc5[nH]4)s3)cc2)C1.O=C(O)C(F)(F)F` (centres unmarked) [TCMDC-133037], the “% Inhibition” value worked out at -14.35%. The result for `COc1cc(CCOc2c(C)nc(N)nc2N)cc(OC)c1OC` [TCMDC-131360] reads -25.98%; that for `Fc1ccc(NC(=S)NN=Cc2ccccn2)cc1` [TCMDC-125521], 108.6%; that for `CC(C)[C@H](NC(=O)NC1CCC(CCN2C3CCC2CC(OC(=O)C(CO)c2ccccc2)C3)CC1)C(O)(c1ccccc1)c1ccccc1` (stereo partly drawn) [TCMDC-136457], -19.47%. In the case of `O=C(NCCc1ccccc1)N(Cc1cccc(-c2ccc(CNCc3ccc4c(c3)OCO4)cc2)c1)C1CCN(Cc2ccccc2)CC1` [TCMDC-140619], the “% Inhibition” value stood at 40.48%. Regarding `CN(Cc1cccc(C#N)c1)C1CCN(c2cc(NC(=O)c3ccc(F)cc3)ccn2)CC1` [TCMDC-134974], the “% Inhibition” value is listed as -6.144%.

`CCCCOc1ccc(C(=O)C(CCC(CNC(C)(C)C)C(=O)c2ccc(OCCCC)cc2)CNC(C)(C)C)cc1` (centres unmarked) [TCMDC-124120]: the “% Inhibition” value was 110.6%. The result for `CC(=O)c1ccc(-c2cccc3c(CC(=O)Nc4ccc5nccc(N6CCN(C)CC6)c5c4)cccc23)cc1` [TCMDC-139271] reads -10.77%; that for `O=c1cc(NCCCNC2CCOc3c(Cl)cc(Cl)cc32)[nH]c2ccccc12` (stereo not drawn) [TCMDC-139477], 33.79%; that for `CC(C)c1ccc(NC(=O)c2cccc(CN3CCCN(Cc4cccc(O)c4)CC3)c2)cc1` [TCMDC-135976], -1.635%. In the case of `O=C(Nc1ccc(Cl)cc1)c1ccc(CN2CCCN(Cc3cccc(O)c3)CC2)cc1` [TCMDC-136406], the “% Inhibition” value amounted to -22.52%. With `CCN(CC)CCCC(C)Nc1ccnc2ccc(-c3ccccc3)cc12` (centres unmarked) [TCMDC-123952], the “% Inhibition” value is listed as 41.59%. Consider `Cc1ccc(S(=O)(=O)N2CCN(C(=O)c3cc(-c4cccs4)[nH]n3)CC2)c(C)c1` [TCMDC-124700], for which the “% Inhibition” value is reported as 26.64%. Take `COc1ccc(Nc2nc(N3CCCC3)c3ccccc3n2)cc1.Cl` [TCMDC-124381]: the “% Inhibition” value is on record as -67.29%. The value for `CC1c2cccc(O)c2CCN1CCc1ccc(Cl)c(Cl)c1` (centres unmarked) [TCMDC-138976] was -24.59%; that for `CC(C)CCCC(C)(C)NC[C@@H](O)[C@H](Cc1ccccc1)NC(=O)c1cccc(OCC2CC2)c1` [TCMDC-136556] was 100.1%.

Regarding `CCc1cc(NC2CCN(C)CC2)nc(Nc2ccc(C)cc2)n1` [TCMDC-133996], the “% Inhibition” value was found to be 57.8%. The value for `CCc1c[nH]c2c(N3CCCC3=O)cc(C(=O)N[C@@H](Cc3ccccc3)[C@H](O)CNC(C)(C)CCCC(C)C)cc12` [TCMDC-135025] was 68.24%; that for `O=C(/C=C/c1ccc(Cl)c(Cl)c1)NCCCCCCN1CCN(C(=O)Nc2ccc(Cl)c(Cl)c2)CC1` [TCMDC-135835] was 30.42%; that for `COc1ccc(CCN(Cc2cccs2)C(=O)c2cc3sccc3n2C)cc1OC` [TCMDC-123572] was 18.98%. Consider `CCOc1ccc2nc(C)cc(NN=Cc3ccncc3)c2c1` [TCMDC-142046], for which the “% Inhibition” value is -27.59%. For `N#Cc1ccc2c(c1)CCN(CCC1CCC(NC(=O)/C=C/c3cccc4cc[nH]c34)CC1)CC2` (stereo not drawn) [TCMDC-139671], the “% Inhibition” value came to -14.99%. Regarding `CCOC(=O)c1c(C)noc1Nc1cccc(C)c1C` [TCMDC-131454], the “% Inhibition” value was -30.94%. In the case of `N=C(N)c1ccc2[nH]c(-c3cc4cc(C(=N)N)ccc4o3)cc2c1` [TCMDC-137436], the “% Inhibition” value is given as -17.43%.

In the case of `Nc1c(Cl)cc(C(O)CNCCCCCOCCCc2ccc(O)c3ncccc23)cc1Cl` (stereo not drawn) [TCMDC-132088], the “% Inhibition” value turned out to be 115.2%. The value for `O=C(c1ccc(O)c(-c2cc(Cl)cc(Cl)c2)c1)N(CCO)CCO` [TCMDC-140160] was -5.034%; that for `Cc1cc(NC(=O)c2ccc(-c3ccccc3)cc2)no1` [TCMDC-123478] was 45.67%; that for `CCc1cn2c3c(cc(C(=O)N[C@@H](Cc4cccc(Cl)c4)[C@H](O)CNC4CCCCC4)cc13)N(C)S(=O)(=O)CC2` [TCMDC-135649] was 39.17%.

As for `O=C(Nc1ccc(Cl)c(Cl)c1)N1CCC(NCc2cccc([N+](=O)[O-])c2)CC1` [TCMDC-141277], the “% Inhibition” value was 22.25%. Consider `CNC(=O)c1ccc2[nH]cc(C3CCN(CC4CCC(NC(=O)/C=C/c5ccccc5Cl)CC4)CC3)c2c1` (centres unmarked) [TCMDC-139978], for which the “% Inhibition” value was -4.902%. The result for `CCc1c(CCNCCCCCCNCc2ccc3c(c2CC)OCO3)ccc(OC)c1OC` [TCMDC-132068] reads 92.52%; that for `O=C(c1cccc(-c2cccc(-c3nc4cc(F)ccc4[nH]3)c2)c1)N1CCCCC1CN1CCC(O)C1` (stereo not drawn) [TCMDC-132350], 0.1683%; that for `CCn1c(-c2nonc2N)nc2c(-c3cccc(NC(=O)Nc4cccc(C#N)c4)c3)ncc(OCCCN)c21` [TCMDC-136195], 98.06%.

In the case of `CCCCN(CCCC)C(=N)c1cccc2c1CCCC2` [TCMDC-131553], the “% Inhibition” value is 17.3%.

As for `CCCNc1ccc2nccc(CCN3CCC(NCc4ccc5c(c4)NC(=O)CS5)CC3)c2n1` [TCMDC-141619], the “% Inhibition” value was -14.28%. The value for `Cc1[nH]c2ccc(C#N)cc2c(=O)c1Br` [TCMDC-135219] was 27.39%; that for `Cc1[nH]c(C)c(-c2ccc(OCCCc3ccccn3)cc2)c(=O)c1Br` [TCMDC-135795] was 65.53%; that for `Oc1c(C(Nc2nc3ccccc3s2)c2ccccc2)ccc2cccnc12` (stereo not drawn) [TCMDC-125565] was 82.54%. The value for `COCCn1c(-c2nc(-c3ccc(F)cc3)cnc2N)nc2ccccc21` [TCMDC-138875] was 21.39%; that for `OC(c1ccccc1)C1CN(Cc2ccccc2)CCC1(O)c1ccccc1` (centres unmarked) [TCMDC-125518] was -9.589%. For the molecule `CC1(C)N=C(N)NC(Nc2ccc(Cl)cc2)=N1` [TCMDC-124268], the “% Inhibition” value came to 26.51%. Take `COc1ccc(CNCc2ccc(-c3ccc(-c4nc5cc(C(F)(F)F)ccc5[nH]4)cc3)cc2)cc1.O=C(O)C(F)(F)F` [TCMDC-132724]: the “% Inhibition” value turned out to be -6.92%.
